# Compounds with a hit are over-represented: about 12% of the library has one in this group of screens.
# HP1b binding inh: inhibitors of HP1-beta chromodomain binding to methylated histone tails | Potency, µM (top dose mostly 114 µM), inactives show at the top dose activity change, negative = inhibition, most hits filed as inhibitors | 390,000 tested, 0.56% active | AlphaScreen HP1-beta / biotin-H3K9me3 peptide binding | P83916; also: potency is read from the fitted curve at half-maximal effect; nearly all actives have a fitted effect of over 70% in size
#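 Compound inhibition of the preformed complex between 50 nM HP1-beta and 50 nM biotinylated H3K9me3 peptide was read by AlphaScreen. Buffer was PBS pH 7.4 with 0.01% Tween-20. Incubations ran 30 min at room temperature, with 10 ug/mL donor/acceptor beads.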
# JMJD2A Tudor inh: inhibitors of human JMJD2A Tudor domain; Potency, µM (series often up to 114 µM), without a hit: at the top dose activity change, negative = inhibition, usual class: inhibitors; AlphaScreen JMJD2A-Tudor / H3K4me3 peptide binding; AID 504339; 390,000 tested, 4.4% active; also: potency is read from the fitted curve at half-maximal effect; % is scaled to controls: 0 for no effect and ±100 for the full control effect; nearly all actives have a fitted effect of over 50% in size
# Target sequence (O75164 whole entry, looked up, the tested form may be a part): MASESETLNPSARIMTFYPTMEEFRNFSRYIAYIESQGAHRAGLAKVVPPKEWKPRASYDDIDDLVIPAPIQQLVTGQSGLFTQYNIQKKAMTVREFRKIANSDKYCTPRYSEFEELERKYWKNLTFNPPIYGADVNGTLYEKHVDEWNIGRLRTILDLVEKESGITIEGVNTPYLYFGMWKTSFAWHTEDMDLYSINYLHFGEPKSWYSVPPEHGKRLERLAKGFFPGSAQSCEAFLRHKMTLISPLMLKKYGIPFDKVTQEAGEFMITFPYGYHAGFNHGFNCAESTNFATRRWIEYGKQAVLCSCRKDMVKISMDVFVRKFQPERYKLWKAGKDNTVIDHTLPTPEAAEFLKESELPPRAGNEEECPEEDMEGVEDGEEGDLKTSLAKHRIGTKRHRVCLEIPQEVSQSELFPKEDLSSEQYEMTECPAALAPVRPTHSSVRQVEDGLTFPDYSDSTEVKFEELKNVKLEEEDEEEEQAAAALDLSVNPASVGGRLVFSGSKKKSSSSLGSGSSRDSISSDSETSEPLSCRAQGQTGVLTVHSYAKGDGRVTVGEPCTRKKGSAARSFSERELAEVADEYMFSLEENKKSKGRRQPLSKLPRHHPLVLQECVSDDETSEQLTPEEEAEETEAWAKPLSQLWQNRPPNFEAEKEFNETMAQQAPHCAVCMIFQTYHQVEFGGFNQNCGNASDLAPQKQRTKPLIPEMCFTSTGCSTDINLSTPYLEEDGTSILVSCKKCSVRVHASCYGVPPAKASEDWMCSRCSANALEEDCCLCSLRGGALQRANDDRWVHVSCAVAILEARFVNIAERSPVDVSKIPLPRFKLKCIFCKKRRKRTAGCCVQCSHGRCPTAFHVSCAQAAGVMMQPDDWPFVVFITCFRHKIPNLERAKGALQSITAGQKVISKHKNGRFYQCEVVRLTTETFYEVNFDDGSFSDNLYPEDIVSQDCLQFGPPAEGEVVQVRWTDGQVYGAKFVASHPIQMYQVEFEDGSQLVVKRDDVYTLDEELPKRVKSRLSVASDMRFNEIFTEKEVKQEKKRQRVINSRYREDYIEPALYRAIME
# PI5P4K alpha inh: blocks human PI5P4K alpha kinase activity | PI5P4Kalpha enzyme, ADP-Glo luminescence, 60 min; hits give low values | max response, % | 330,000 tested, 1.2% active | AID 652105; active = max response of -50% or lower; inconclusive = between -30% and -50%; inactive = -30% or higher; also: value at the top dose of about 77 µM; % is scaled to controls: 0 for no effect and ±100 for the full control effect
#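 Reactions run in 0.038 M HEPES pH 7.4, 0.28 mM EGTA, 0.1% CHAPS and 5% DMSO, with PI5P4Kalpha, substrate, compound and 5 microM ATP final, one hour at room temperature. Readout is ADP-Glo luminescence.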
# BAZ2B block: inhibitors of human BAZ2B bromodomain; 360,000 tested, 4.4% active; AlphaScreen BAZ2B-H3K14Ac peptide displacement; Potency, µM (top dose mostly 114 µM), without a hit: at the highest dose activity change, negative = inhibition, hits mostly inhibitors; Q9UIF8; also: potency is read from the fitted curve at half-maximal effect; % is scaled to controls: 0 for no effect and ±100 for the full control effect; nearly all actives have a fitted effect of over 60% in size
#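 AlphaScreen displacement: compounds (up to 110uM) incubated 30 min at room temperature with a preformed 50 nM BAZ2B/50 nM biotinylated H3K14Ac peptide complex in PBS pH 7.4 with Tween-20. Donor and acceptor beads at 10 ug/mL final added, 20 min light-protected before reading.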
# PLK1 PBD inh: inhibitors of human PLK1 polo-box domain binding; Potency, µM, for the others: max response, negative = inhibition, hits mostly inhibitors; Plk1 PBD binding of FITC phosphopeptide, fluorescence polarization; AID 720504; P53350; 360,000 tested, 2.8% active; also: potency is read from the fitted curve at half-maximal effect; series mostly up to about 57 µM; % is scaled to controls: 0 for no effect and ±100 for the full control effect; nearly all actives have a fitted effect of over 65% in size
# G9a block: blocks human histone lysine methyltransferase G9a; Q96KQ7; G9a H3K9 monomethylation, AlphaScreen, 2 h; Potency, µM (doses to about 102 µM), inactives show top-dose activity, negative = inhibition, hits mostly inhibitors; 350,000 tested, 8.8% active; also: potency is read from the fitted curve at half-maximal effect; % is scaled to controls: 0 for no effect and ±100 for the full control effect; nearly all actives have a fitted effect of over 75% in size
#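 Enzyme 20 nM + cpd, 15 min RT; add b-H3K9 pep 500 nM / SAM 20 uM; 2 h RT; anti-H3K9me1 Ab 0.5 ug/mL + SA donor / anti-rabbit acceptor beads 20 ug/mL each, 10 min; AlphaScreen read.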
# An asterisk follows results filed as active; ? = inconclusive; / = no result given; [ ] = another dose, or the depositor's remark. Unless noted, calls follow the shape of the dose curve; as a rule, active = well fitted curve in the direction sought with a large enough effect; inconclusive = small, poorly fitted or top-dose-only effect, or another doubt; inactive = no such curve, though single readings can be large; an effect the other way counts as inactive or inconclusive.
SMILES,HP1b binding inh,JMJD2A Tudor inh,PI5P4K alpha inh,BAZ2B block,PLK1 PBD inh,G9a block
OCCCNCc1ccc(Cl)cc1Cl,-4%,-3%[11.4 µM],-4,-2%,30µM*,?
CCc1ccc(NC(=O)Cn2c(=O)n(Cc3nc(-c4ccccc4)no3)c(=O)c3cc4c(cc32)OCO4)cc1,30%,2%,/,-3%,/,-5%[59 µM]
CCOC(=O)C1(Cc2cccc(Cl)c2)CCCN(C(=O)c2occc2C)C1 (configuration not stated),13%,?,3,-12%,27µM*,-3%[0.501 µM]
CCOCc1nnc(NC(=O)c2cc(Cl)ccc2OC)s1,26%,-8%,1,11%,-5%,6.3µM*
Cc1ccc2nc(SCC(=O)Nc3cccc([N+](=O)[O-])c3)[nH]c2c1,-2%,?,/,?,-9%,13%[59 µM]
COc1ccc(N2CCN(c3nc4cc(C)ccc4cc3C=O)CC2)cc1,?,22µM*,0,13µM*,-4%,25µM*
N#Cc1ccccc1S(=O)(=O)N1CCN(c2nc(-c3cccnc3)nc3ccccc23)CC1,12%,?,2,14%,7%,50µM*
Cc1c(NC(=O)CSc2nc3ccc(Cl)cc3[nH]2)c(=O)n(-c2ccccc2)n1C,18%,-12%,-13,?,-9%,11µM*
C[C@@H]([C@H](O)c1ccccc1)N(C)C(=S)Nc1ccccc1,22%,-2%,-2,3%,-12%,18%
Cc1ccnc(NC(=S)NC(=O)/C=C/c2ccco2)c1,30%,-27%,-28,?,-11%,?
O=C(/C=C/c1ccccc1)NC(NC(=S)Nc1ccc(Cl)cc1Cl)C(Cl)(Cl)Cl (configuration not stated),?,-29%,-15,-3%,13µM*,-2%
COc1ccccc1N1C(=O)Cc2ccccc2C1=O,-14%,-20%,-1,11%,-21%,-43%
CN(C)C1=NCCN1CCc1cccc(F)c1,34%,-22%,-3,-2%,5%,-10%
O=C(c1cnc(N2CCOCC2)c2ccccc12)N1CCN(c2ccccc2)CC1,15%[57 µM],-21%,/,-3%,/,-2%[59 µM]
CSc1nnc2c3c4c(sc3nc(-n3nc(C)cc3C)n12)COC(C)(C)C4,-9%,-32%[11.4 µM],?,16%,3.4µM*,-4%
COc1ccc(CCNC(=O)c2cc(=O)n(C)c(=O)n2C)cc1OC,12%,-7%,-11,-14%,-11%,5%[59 µM]
C=CCn1c(SCC(=O)Nc2cc(NC(C)=O)ccc2OC)nnc1-c1ccccn1,16%,?,-3,79µM*,1%,-4%
Cc1cccc(OCc2nnc(SCC(=O)N3CCCCC3)o2)c1,27%,6%,-2,5%,0%,24%
CCOc1ccc(OCCN2CCCCC2)cc1,-11%,10µM*,-1,56µM*,-4%,7.9µM*
CC(=O)/C=C/c1ccccc1O,16%,-10%,-10,-1%,-14%,-4%
CCOc1ccc(Nc2ccc(N)c(S(=O)(=O)O)c2)cc1,50µM*,56µM*,-60*,/,?,/
CCCCOc1ccc(/C(O)=C2/C(=O)C(=O)N(CCCOC)C2c2ccncc2)cc1 (configuration not stated),5%,-12%,1,6%,-10%,7%[12.7 µM]
O=C(O)CSc1nnc(-c2ccccc2)c(-c2ccccc2)n1,3%,-16%[11.4 µM],-27,-5%,9.5µM*,/
CC1(C(=O)NS(=O)(=O)c2ccc(Cl)cc2)CCN1C(=O)CCC1CCCC1 (configuration not stated),/,/,6,/,1%,/

# Screens from PubChem.
